The structures appear in SMILES notation. Among all 1,400 compounds or so, about 560 (40%) were called active. So high a share suggests a set chosen from earlier hits. The list shows a part of the results. Values without a mark were called inactive.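 Rule for the calls: active = mean inhibition over duplicate tests at 10 µM above 50%; inactive = the rest.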

The experiment can be described thus: ASC/caspase-1 reporter retest in S. cerevisiae at one dose, specificity check for NALP1 project (AID 488857). To be noted: S. cerevisiae ASC/Caspase-1, beta-galactosidase luminescence, 24 h; at 10 µM; stronger effect = higher value.
In general, inhibition refers to the share of the control response that was lost under treatment. For the compound `O=C(Nc1ccc(Cl)c(Cl)c1)c1ccncc1`, the inhibition was 44.9%.
Consider `O=C(CCl)NC(=O)NC12CC3CC(CC(C3)C1)C2`, for which the inhibition was 59.9% (active).
In the case of `CC1=CCC2C(=O)N(Cc3ccccc3)C(=O)C2C1` (stereo not given), the inhibition was 33.4%.
As for `O=C(CNC(c1ccccc1)c1ccccc1)Nc1c(F)cccc1F`, the inhibition was 39.8%.
Take `COc1ccc(CNCCC(c2ccc(F)cc2)c2ccc(OC)cc2)cc1` (stereo not given): the inhibition is 61.4% (active).
For `CC(C)Oc1ccc(NC(=O)CCC(=O)O)cc1` the value was 28.5%; for `COC(=O)c1cc(=O)n(-c2c(Cl)cc(C(F)(F)F)cc2Cl)[nH]1`, 34.8%.
Consider `O=S(=O)(Nc1ccc(Oc2ncccn2)c(Cl)c1)c1ccc(F)cc1`, for which the inhibition is 32.6%.
For the compound `N/C(Cc1cccs1)=N\OC(=O)COc1ccccc1Cl`, the inhibition was 59.1% (active).
For the compound `CC(C)c1ccc(-c2c(C#N)c(N)nc3c2CCCCC3)cc1`, the inhibition is 23.8%.
The same measure for `CN(C=[N+](C)C)c1cccc2c1C(=O)c1ccccc1C2=O`: 42.7%.
As to `CC1CCc2nc3sc4c(c3c(N)c2C1)CCCC4` (stereo not given), the inhibition is 93.2% (active).
The same measure for `O=C(Oc1cccc2cccnc12)c1ccc(N2C(=O)C3C4CCC(C4)C3C2=O)cc1` (stereo not given): 31.9%; for `O=C(OCCN1CCCCC1)c1cc2ccccc2o1`: 18.4%; for `COc1ccccc1N1C(=O)C2CCC(c3ccccc3)CC2C1=O` (stereo not given): 27.9%.
Consider `CCOc1ccc(/C=C/C(=O)c2ccccc2)cc1OC`, for which the inhibition was 55.5% (active).
With `O=C(COc1cccc2ccccc12)N1CCN(c2ccccc2)CC1`, the inhibition is 52% (active).
On to `CN(C)c1ccc(O)c2c1CC1CC3[C@@H](N(C)C)C(=O)C(C(N)=O)=C(O)[C@]3(O)C(=O)C1=C2O` (stereo not given in full), for which the inhibition was 31.9%.
With `CCN1CCN(Cc2cccc(Oc3ccccc3)c2)CC1`, the inhibition was 40%.
Take `COC(=O)c1cc(OC)c(OC)cc1NC(=S)N1CCN(c2ccccc2)CC1`: the inhibition was 39.1%.
On to `COC(=O)c1ccccc1NC(=O)C1CCCN(S(=O)(=O)c2ccc(OC)cc2)C1` (stereo not given), for which the inhibition is 76.4% (active).
As to `CC(=O)N1CCCc2cc(S(=O)(=O)N3CCc4ccccc4C3)ccc21`, the inhibition was 45.2%.
`CCOC(=O)NC1(NCc2ccccc2)Oc2ccccc2O1`: the inhibition is 38.3%.
Take `COc1ccc(NCc2ccc([N+](=O)[O-])s2)c(OC)c1`: the inhibition was 49%.
As for `Nc1[nH]c(=O)ncc1F`, the inhibition was 81.2% (active).
As to `O=[N+]([O-])c1cccc(CNc2ccc3c(c2)CCC3)c1`, the inhibition is 59.6% (active).
For `COc1cc(C2Nc3ccccc3C(=O)N2c2ccccc2)ccc1O` (stereo not given), the inhibition is 15.1%.
Take `COc1ccccc1OCC(=O)NCCSCc1ccccc1Cl`: the inhibition was 65.5% (active).
As to `Cc1ccccc1OCC(=O)Nc1sc2c(c1C#N)CCC2`, the inhibition is 35.5%.
As to `O=C(Nc1cc(Cl)ccc1-n1cncn1)c1ccc([N+](=O)[O-])s1`, the inhibition was 92% (active).
Regarding `O=S(=O)(Nc1ccncc1Cl)c1ccccc1`, the inhibition is 25.1%.
The same measure for `CN1CCN(C2=C(Cl)C(=O)C(c3cnc(N4CCCCC4)s3)=C(Cl)C2=O)CC1`: 41.3%.
For `Oc1c(Cl)cc(Cl)c(Cl)c1Cc1c(O)c(Cl)cc(Cl)c1Cl`, the inhibition was 98.4% (active).
For `COc1ccccc1NC1=C(N2CCCCC2)C(=O)c2ccccc2C1=O`, the inhibition is 81.7% (active).
Consider `CCSc1ncc(/C=N/Nc2ccccc2)n1C`, for which the inhibition was 75.3% (active).
For `Cc1ccc(S(=O)(=O)c2nc(C)oc2NCc2ccccc2)cc1`, the inhibition is 34.9%.
As to `O=C(NCCN1C(=O)S/C(=C\c2cccnc2)C1=O)c1cccc(OC(F)F)c1`, the inhibition was 45.1%.
The same measure for `CC(C)Oc1ccc2c(=O)c(-c3ccccc3)coc2c1`: 73.6% (active).
Take `CCOC(=O)C(=O)C1=C(N2CCOCC2)/C(=C\c2ccc(F)cc2)CC1`: the inhibition was 36.2%.
In the case of `Cc1cc(N/N=C/c2ccc(Cl)cc2)nc(NCc2ccccc2)n1`, the inhibition is 78.7% (active).
As for `C#CCOc1c(Br)cc(/C=N/O)cc1OCC`, the inhibition was 17.9%.
`CCN(CC)S(=O)(=O)c1ccc(NS(=O)(=O)c2cccs2)cc1`: the inhibition is 29.6%.
Turning to `Fc1ccccc1-c1ccc(/C=N/Nc2nc3ccccc3[nH]2)o1`, the inhibition was 70% (active).
Take `NC(=O)c1ncc(C(F)(F)F)cc1Oc1ccc(C(F)(F)F)cc1`: the inhibition is 42.5%.
As for `Cc1cccc(NC(=O)c2ccc(C3SCC(=O)N3CCc3ccccc3)cc2)c1C` (stereo not given), the inhibition is 60.8% (active).
Consider `CN1CCN(C(=O)CSc2nc3c(c(=O)n(C)c(=O)n3C)n2C)CC1`, for which the inhibition was 31.1%.
Turning to `CC[n+]1c(/C=C/N(C)c2ccccc2)n(-c2ccccc2)c2ccc(-c3nc4ccccc4s3)cc21`, the inhibition is 64.5% (active).
Consider `NC(=NCCc1ccc(Cl)cc1)NS(=O)(=O)c1ccc(F)cc1`, for which the inhibition was 23.1%.
Consider `OC(CSc1c(Cl)cccc1Cl)CN1CCN(c2ccccc2F)CC1` (stereo not given), for which the inhibition was 50.8% (active).
As for `c1ccc(CC2CCN(c3nnnn3-c3ccccc3)CC2)cc1`, the inhibition was 39.6%.
As for `O=C(NC(=S)Nc1cccnc1)c1cc2ccccc2o1`, the inhibition is 69.7% (active).
Consider `COc1ccc(CC2(C)OC(c3ccc(C)cc3)=NN2C(C)=O)cc1` (stereo not given), for which the inhibition is 59% (active).
Turning to `O=C1C2C(C(=O)N1/N=C/c1cc(Br)cc([N+](=O)[O-])c1O)C1C=CC2C12CC2` (stereo not given), the inhibition is 66.2% (active).
As for `CS(=O)(=O)N(Cc1ccccc1)c1ccc(C(=O)Nc2ccc3c(c2)OCO3)cc1`, the inhibition was 36%.
`COc1cccc(N2C(=O)C(O)=C(C(C)=O)C2c2ccc(OC)c(OC)c2)c1` (stereo not given): the inhibition was 31%.
Consider `COc1cccc(NC(=O)Cn2cnc3sc(C)c(S(=O)(=O)N4CCCCC4)c3c2=O)c1`, for which the inhibition was 30.9%.
As to `O=C(Nc1cccnc1)Nc1ccc2c(c1)OCO2`, the inhibition is 43.5%.
For `OCCNc1c2ccccc2nc2c(F)c(F)c(F)c(F)c12` the value was 23.1%; for `Cc1cc(N2CCOCC2)ccc1/C=C\[N+](=O)[O-]`, 56.6% (active).
Consider `Cn1nc(NC(=O)C(C)(C)C)c2c(F)cccc21`, for which the inhibition is 23.4%.
For `CC(C)c1ccc(CN2CCN(C(=O)CCl)CC2)cc1` the value was 35.6%; for `CN1c2ccccc2Sc2cc(N)ccc21`, 87.7% (active); for `Cc1ccc(C(=O)NCCSCc2ccccc2)cc1[N+](=O)[O-]`, 52.2% (active).
For the compound `COc1ccc(NC(=O)c2sc(N3CCOCC3)nc2-c2ccccc2)c(OC)c1`, the inhibition is 57.7% (active).
As for `CC1CCCC(C)N1C(=O)CN1CCN(c2nc(-c3ccc(F)cc3)cs2)CC1` (stereo not given), the inhibition is 44.5%.
Turning to `CC(=O)Nc1cccc(OCCCNC(=O)C2CCC2)c1`, the inhibition is 39.1%.
For `COc1cc(Cc2cnc(N)nc2N)cc(OC)c1OC`, the inhibition is 14.2%.
On to `Cc1ccc(-c2nc3cnccn3c2Nc2c(C)cccc2C)o1`, for which the inhibition is 54.5% (active).
Regarding `COc1cc(/C=C(\NC(C)=O)C(=O)Nc2cccc(O)c2)ccc1OC(C)=O`, the inhibition was 42%.
`O=C(O)c1ccc(S(=O)(=O)/N=C2\C=C(Nc3ccccc3F)C(=O)c3ccccc32)cc1`: the inhibition is 100% (active).
For `CCc1oc2ccccc2c1C(=O)CCN1CCCCC1`, the inhibition was 66.5% (active).
With `c1ccc(-c2ccc(-c3cn4c(n3)CCC4)cc2)cc1`, the inhibition was 93.3% (active).
In the case of `Cc1ccc(NC(=O)CNc2ccc(OC(C)C)cc2)cc1`, the inhibition is 39.6%.
Regarding `CCOC(=O)CNC(c1ccccc1)c1cc(Br)ccc1NC(=O)CCN1CCOCC1` (stereo not given), the inhibition is 44.6%.
Consider `COc1ccc(C(=O)NCc2ccccc2)cc1S(=O)(=O)N1CCCc2ccccc21`, for which the inhibition is 39%.
For `Brc1cccc(OCCN2CCCCC2)c1` the value was 49.1%.
Consider `CCN(CC)C1CC(=O)N(c2cccc(C)c2)C1=O` (stereo not given), for which the inhibition is 58% (active).
Turning to `CCc1ccc(CC(=S)N2CCOCC2)cc1`, the inhibition is 51.4% (active).
As to `O=C(COC(=O)/C=C/c1cccs1)Nc1nc(-c2ccccc2)cs1`, the inhibition is 13.3%.
Regarding `c1cc2c3c(cccc3c1)NC1(CCCCCC1)N2`, the inhibition is 19.9%.
For the compound `Nc1nc2ccc(Oc3ccccc3)cc2s1`, the inhibition is 96.2% (active).
As to `O=C(O)Cn1nc(-c2ccccc2)oc1=O`, the inhibition was 20.1%.
The same measure for `CC1CCN(CCOc2cccc(Br)c2)CC1`: 43.1%.
Consider `CNC(=O)c1nnsc1S(=O)(=O)c1ccc(Cl)cc1`, for which the inhibition was 73% (active).
The same measure for `CCOC(=O)c1cc(-c2ccccc2)n(CC(=O)Nc2ccc(OC)c(OC)c2)c1C`: 37.5%.
Consider `N/C(Cc1ccc([N+](=O)[O-])cc1)=N\OC(=O)c1ccccc1Br`, for which the inhibition was 71% (active).
Take `NCCS`: the inhibition is 58.8% (active).
For the compound `N/C(Cc1ccc(Cl)cc1)=N\OC(=O)C1CCCCC1`, the inhibition is 47.5%.
As for `COc1cc(-c2nc(C(F)(F)F)c(OC)o2)cc(OC)c1OC`, the inhibition was 44.9%.
As for `CCCCCCCCCCCCCCCC[n+]1cccc(C(=O)N(CC)CC)c1`, the inhibition was 93.2% (active).
The same measure for `O=C(NC1CCCC1)C(c1ccccn1)N(C(=O)c1csnn1)C1CC1` (stereo not given): 32.6%; for `Nc1[nH]ncc1N=Nc1ccc(Cl)cc1`: 64.8% (active); for `O=c1c(F)cn(C2CCCO2)c(=O)n1Cc1c(F)cccc1Cl` (stereo not given): 33.2%.
Take `Cc1ccc2nc(NC(=O)c3ccc4ncsc4c3)sc2c1`: the inhibition was 12.6%.
Take `CCOc1ccc(C(=O)C(CCC(CN(C)C)C(=O)c2ccc(OCC)cc2)CN(C)C)cc1` (stereo not given): the inhibition was 63.5% (active).
For `O=[N+]([O-])c1ccc(N2CCN(c3ccc(Cl)nn3)CC2)c(Cl)c1` the value was 47.7%; for `CSC1=N/C(=C\c2cccnc2)C(=O)N1c1ccccc1`, 37.9%; for `O=C1C=CC(=O)N1CCCCCCN1C(=O)C=CC1=O`, 73.7% (active).
For the compound `CCCc1cc(C(=O)Nc2ccc(F)cc2F)no1`, the inhibition was 46.5%.
With `Cc1nc([N+](=O)[O-])c(Br)n1CC(=O)c1ccc(Cl)cc1`, the inhibition is 37.6%.
Take `O=S(=O)(Cc1cc(Sc2ccccc2)nc(-c2ccccc2)n1)c1ccccc1`: the inhibition is 33.7%.
For the compound `O=C(CCN1C(=O)c2ccccc2C1=O)N1CCN(C2c3ccccc3-c3ccccc32)CC1`, the inhibition is 18.1%.
`COc1ccccc1NC(=O)Nc1ccc2c(c1)nnn2C`: the inhibition is 25.1%.
Consider `CN(C)C(CNC(=O)CCCOc1ccccc1)c1ccco1` (stereo not given), for which the inhibition was 39.1%.
As to `CCOC(=O)c1nn(-c2ccc(C)cc2)cc1C(=O)c1ccccc1`, the inhibition was 64.8% (active).

The record behind these values is PubChem BioAssay AID488857 (Sanford-Burnham Center for Chemical Genomics, 2010).
